Data published in PubChem BioAssay AID1159580 (chemical genetic matrix, 2015).
Among all 5,500 compounds or so, about 2,000 (36%) were called active. Another 18% or so got no clear call; they are omitted. No stated cut-off is given here; in the data, active means normalized growth mostly below about 0.91 (no sharp cut-off); inconclusive means no clear call, values can overlap the other calls; inactive means mostly above about 0.92. The list shows a part of the results.

Assay: chemical genetic growth profiling, strain panel (AID 1159580);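 further: tested at 20 µM; growth read once vehicle control cultures reached saturation at 30 °C; 1 = growth at the plate median or of vehicle wells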
Settings: growth OD
[1] = S. cerevisiae deletion strains, locus YDL101C, strain DUN1, stronger effect = lower value
[2] = S. cerevisiae deletion strains, locus YHR030C, strain SLT2, stronger effect = lower value
[3] = S. cerevisiae deletion strains, locus YJL095W, strain BCK1, stronger effect = lower value
[4] = S. cerevisiae deletion strains, locus YOR061W, strain CKA2, stronger effect = lower value

Measured: normalized growth

Cc1ccc(NS(=O)(=O)c2ccc(-c3csc(C)n3)s2)c(C)c1
inactive: S. cerevisiae deletion strains, locus YAR019C, strain CDC15, stronger effect = lower value 0.977 | S. cerevisiae deletion strains, locus YBL105C, strain PKC1, stronger effect = lower value 0.984 | S. cerevisiae deletion strains, locus YBR135W, strain CKS1, stronger effect = lower value 0.979 | S. cerevisiae deletion strains, locus YBR136W, strain MEC1, stronger effect = lower value 0.981 | S. cerevisiae deletion strains, locus YBR160W, strain CDC28, stronger effect = lower value 0.983 | S. cerevisiae deletion strains, locus YDL017W, strain CDC7, stronger effect = lower value 0.984 | S. cerevisiae deletion strains, locus YDL028C, strain MPS1, stronger effect = lower value 0.98 | [1] 0.993 | S. cerevisiae deletion strains, locus YDL108W, strain KIN28, stronger effect = lower value 0.972 | S. cerevisiae deletion strains, locus YDL132W, strain cdc53, stronger effect = lower value 0.989 | S. cerevisiae deletion strains, locus YDL214C, strain PRR2, stronger effect = lower value 0.904 | S. cerevisiae deletion strains, locus YDR052C, strain DBF4, stronger effect = lower value 0.986 | S. cerevisiae deletion strains, locus YDR054C, strain cdc34, stronger effect = lower value 0.975 | S. cerevisiae deletion strains, locus YDR226W, strain ADK1, stronger effect = lower value 0.986 | S. cerevisiae deletion strains, locus YDR477W, strain SNF1, stronger effect = lower value 0.885 | S. cerevisiae deletion strains, locus YER123W, strain YCK3, stronger effect = lower value 0.888 | S. cerevisiae deletion strains, locus YER133W, strain GLC7, stronger effect = lower value 0.883 | S. cerevisiae deletion strains, locus YFL009W, strain cdc4, stronger effect = lower value 0.976 | S. cerevisiae deletion strains, locus YFL029C, strain CAK1, stronger effect = lower value 0.979 | S. cerevisiae deletion strains, locus YFR003C, strain YPI1, stronger effect = lower value 0.98 | S. cerevisiae deletion strains, locus YFR019W, strain FAB1, stronger effect = lower value 0.934 | S. cerevisiae deletion strains, locus YFR028C, strain CDC14, stronger effect = lower value 0.981 | S. cerevisiae deletion strains, locus YGR040W, strain KSS1, stronger effect = lower value 0.895 | S. cerevisiae deletion strains, locus YGR052W, strain FMP48, stronger effect = lower value 0.928 | S. cerevisiae deletion strains, locus YGR092W, strain DBF2, stronger effect = lower value 0.913 | S. cerevisiae deletion strains, locus YHR079C, strain IRE1, stronger effect = lower value 0.883 | S. cerevisiae deletion strains, locus YHR082C, strain KSP1, stronger effect = lower value 0.976 | S. cerevisiae deletion strains, locus YHR205W, strain SCH9, stronger effect = lower value 0.977 | S. cerevisiae deletion strains, locus YIL147C, strain SLN1, stronger effect = lower value 0.982 | [3] 0.859 | S. cerevisiae deletion strains, locus YJL128C, strain PBS2, stronger effect = lower value 0.943 | S. cerevisiae deletion strains, locus YJL157C, strain FAR1, stronger effect = lower value 0.931 | S. cerevisiae deletion strains, locus YJR016C, strain ILV3, stronger effect = lower value 0.983 | S. cerevisiae deletion strains, locus YJR066W, strain TOR1 (second series), stronger effect = lower value 0.826 | S. cerevisiae deletion strains, locus YJR066W, strain TOR1, stronger effect = lower value 0.936 | S. cerevisiae deletion strains, locus YKL048C, strain ELM1, stronger effect = lower value 0.957 | S. cerevisiae deletion strains, locus YKL067W, strain YNK1, stronger effect = lower value 0.898 | S. cerevisiae deletion strains, locus YKL101W, strain HSL1, stronger effect = lower value 0.894 | S. cerevisiae deletion strains, locus YKL193C, strain SDS22, stronger effect = lower value 0.985 | S. cerevisiae deletion strains, locus YKL203C, strain TOR2, stronger effect = lower value 0.92 | S. cerevisiae deletion strains, locus YLR133W, strain CKI1, stronger effect = lower value 0.902 | S. cerevisiae deletion strains, locus YLR403W, strain SFP1, stronger effect = lower value 0.912 | S. cerevisiae deletion strains, locus YML070W, strain DAK1, stronger effect = lower value 0.856 | S. cerevisiae deletion strains, locus YMR001C, strain CDC5, stronger effect = lower value 0.977 | S. cerevisiae deletion strains, locus YMR205C, strain PFK2 (second series), stronger effect = lower value 0.915 | S. cerevisiae deletion strains, locus YMR277W, strain FCP1, stronger effect = lower value 0.98 | S. cerevisiae deletion strains, locus YNL006W, strain LST8, stronger effect = lower value 0.978 | S. cerevisiae deletion strains, locus YNL020C, strain ARK1, stronger effect = lower value 0.898 | S. cerevisiae deletion strains, locus YNL161W, strain CBK1, stronger effect = lower value 0.982 | S. cerevisiae deletion strains, locus YNL183C, strain NPR1, stronger effect = lower value 0.893 | S. cerevisiae deletion strains, locus YNL207W, strain RIO2, stronger effect = lower value 0.975 | S. cerevisiae deletion strains, locus YNL222W, strain SSU72, stronger effect = lower value 0.986 | S. cerevisiae deletion strains, locus YNL307C, strain MCK1 (second series), stronger effect = lower value 0.887 | S. cerevisiae deletion strains, locus YOL078W, strain AVO1, stronger effect = lower value 0.983 | S. cerevisiae deletion strains, locus YOL136C, strain PFK27, stronger effect = lower value 0.915 | [4] 0.84 | S. cerevisiae deletion strains, locus YOR119C, strain RIO1, stronger effect = lower value 0.93 | S. cerevisiae deletion strains, locus YOR231W, strain MKK1, stronger effect = lower value 0.806 | S. cerevisiae deletion strains, locus YOR329C, strain SCD5, stronger effect = lower value 0.98 | S. cerevisiae deletion strains, locus YPL031C, strain PHO85, stronger effect = lower value 0.892 | S. cerevisiae deletion strains, locus YPL153C, strain RAD53, stronger effect = lower value 0.937 | S. cerevisiae deletion strains, locus YPL204W, strain HRR25, stronger effect = lower value 0.881 | S. cerevisiae deletion strains, locus YPL209C, strain IPL1, stronger effect = lower value 0.982 | S. cerevisiae deletion strains, locus YPR025C, strain CCL1, stronger effect = lower value 0.981 | S. cerevisiae deletion strains, locus YPR106W, strain ISR1, stronger effect = lower value 0.988 | S. cerevisiae deletion strains, locus YPR111W, strain DBF20, stronger effect = lower value 0.962 | S. cerevisiae deletion strains, strain NNK1, stronger effect = lower value 0.974 | S. cerevisiae deletion strains, strain TSCII, stronger effect = lower value 0.975
active: [2] 0.647 | S. cerevisiae deletion strains, locus YLR113W, strain HOG1, stronger effect = lower value 0.676 | S. cerevisiae deletion strains, locus YPL256C, strain CLN2, stronger effect = lower value 0.715

NC[C@@H]1CC[C@@H](N)[C@@H](O[C@H]2[C@H](O)[C@@H](O[C@H]3O[C@H](CO)[C@@H](O)[C@H](N)[C@H]3O)[C@H](N)C[C@@H]2N)O1
inactive: S. cerevisiae deletion strains, locus YAL013W, strain DEP1, stronger effect = lower value 0.987 | S. cerevisiae deletion strains, locus YBR021W, strain FUR4, stronger effect = lower value 1.06 | S. cerevisiae deletion strains, locus YBR229C, strain ROT2, stronger effect = lower value 0.959 | S. cerevisiae deletion strains, locus YCL029C, strain bik1, stronger effect = lower value 0.985 | S. cerevisiae deletion strains, locus YDL035C, strain GPR1, stronger effect = lower value 0.995 | S. cerevisiae deletion strains, locus YDL074C, strain BRE1, stronger effect = lower value 0.983 | [1] 0.952 | S. cerevisiae deletion strains, locus YDL134C, strain PPH21, stronger effect = lower value 0.993 | S. cerevisiae deletion strains, locus YDL185W, strain tfp1, stronger effect = lower value 0.984 | S. cerevisiae deletion strains, locus YDL192W, strain arf1, stronger effect = lower value 0.993 | S. cerevisiae deletion strains, locus YDR101C, strain arx1, stronger effect = lower value 1 | S. cerevisiae deletion strains, locus YDR150W, strain NUM1, stronger effect = lower value 0.986 | S. cerevisiae deletion strains, locus YDR162C, strain NBP2, stronger effect = lower value 0.967 | S. cerevisiae deletion strains, locus YDR318W, strain mcm21, stronger effect = lower value 1.01 | S. cerevisiae deletion strains, locus YDR388W, stronger effect = lower value 1 | S. cerevisiae deletion strains, locus YDR502C, strain sam2, stronger effect = lower value 1 | S. cerevisiae deletion strains, locus YEL061C, strain CIN8, stronger effect = lower value 0.987 | S. cerevisiae deletion strains, locus YER110C, stronger effect = lower value 0.996 | S. cerevisiae deletion strains, locus YER155C, strain BEM2, stronger effect = lower value 1 | S. cerevisiae deletion strains, locus YER167W, strain BCK2, stronger effect = lower value 0.98 | S. cerevisiae deletion strains, locus YGL078C, strain dbp3, stronger effect = lower value 0.994 | S. cerevisiae deletion strains, locus YGL086W, strain mad1, stronger effect = lower value 0.995 | S. cerevisiae deletion strains, locus YGL248W, strain PDE1, stronger effect = lower value 0.978 | S. cerevisiae deletion strains, locus YGR078C, strain PAC10, stronger effect = lower value 0.986 | S. cerevisiae deletion strains, locus YGR135W, strain pre9, stronger effect = lower value 0.982 | S. cerevisiae deletion strains, locus YGR229C, strain SMI1, stronger effect = lower value 1.01 | S. cerevisiae deletion strains, locus YGR252W, strain gcn5, stronger effect = lower value 1.02 | [2] 0.995 | S. cerevisiae deletion strains, locus YHR079C, strain IRE1 (second series), stronger effect = lower value 1 | S. cerevisiae deletion strains, locus YHR094C, strain hxt1, stronger effect = lower value 1 | S. cerevisiae deletion strains, locus YHR129C, strain ARP1, stronger effect = lower value 0.992 | S. cerevisiae deletion strains, locus YHR200W, strain rpn10, stronger effect = lower value 0.988 | S. cerevisiae deletion strains, locus YIL066C, strain RNR3, stronger effect = lower value 0.995 | S. cerevisiae deletion strains, locus YIL073C, strain SPO22, stronger effect = lower value 0.971 | S. cerevisiae deletion strains, locus YIL125W, strain kgd1, stronger effect = lower value 0.993 | S. cerevisiae deletion strains, locus YIR030C, strain dcg1, stronger effect = lower value 0.985 | [3] 0.984 | S. cerevisiae deletion strains, locus YJL134W, strain LCB3, stronger effect = lower value 0.978 | S. cerevisiae deletion strains, locus YJL168C, strain set2, stronger effect = lower value 0.995 | S. cerevisiae deletion strains, locus YJL187C, strain SWE1 (second series), stronger effect = lower value 0.977 | S. cerevisiae deletion strains, locus YJR043C, strain POL32, stronger effect = lower value 1.01 | S. cerevisiae deletion strains, locus YJR075W, strain HOC1, stronger effect = lower value 0.996 | S. cerevisiae deletion strains, locus YKL009W, strain mrt4, stronger effect = lower value 0.974 | S. cerevisiae deletion strains, locus YKL068W, stronger effect = lower value 0.996 | S. cerevisiae deletion strains, locus YKL085W, strain MDH1 (second series), stronger effect = lower value 0.983 | S. cerevisiae deletion strains, locus YKL085W, strain MDH1, stronger effect = lower value 0.983 | S. cerevisiae deletion strains, locus YKL190W, strain CNB1, stronger effect = lower value 1 | S. cerevisiae deletion strains, locus YKR001C, strain vps1, stronger effect = lower value 0.994 | S. cerevisiae deletion strains, locus YLR039C, strain RIC1, stronger effect = lower value 0.938 | S. cerevisiae deletion strains, locus YLR058C, strain SHM2, stronger effect = lower value 0.974 | S. cerevisiae deletion strains, locus YLR102C, strain apc9, stronger effect = lower value 0.993 | S. cerevisiae deletion strains, locus YLR262C, strain YPT6, stronger effect = lower value 0.9 | S. cerevisiae deletion strains, locus YLR268W, strain sec22, stronger effect = lower value 0.986 | S. cerevisiae deletion strains, locus YLR330W, strain CHS5, stronger effect = lower value 0.981 | S. cerevisiae deletion strains, locus YLR342W, strain FKS1 (second series), stronger effect = lower value 1.01 | S. cerevisiae deletion strains, locus YLR371W, strain rom2, stronger effect = lower value 1 | S. cerevisiae deletion strains, locus YLR418C, strain cdc73, stronger effect = lower value 0.968 | S. cerevisiae deletion strains, locus YML016C, strain PPZ1, stronger effect = lower value 0.981 | S. cerevisiae deletion strains, locus YML032C, strain rad52, stronger effect = lower value 1 | S. cerevisiae deletion strains, locus YML124C, strain tub3, stronger effect = lower value 1.01 | S. cerevisiae deletion strains, locus YMR078C, strain ctf18, stronger effect = lower value 1 | S. cerevisiae deletion strains, locus YMR223W, strain ubp8, stronger effect = lower value 1.01 | S. cerevisiae deletion strains, locus YMR263W, strain SAP30, stronger effect = lower value 0.983 | S. cerevisiae deletion strains, locus YMR307W, strain GAS1, stronger effect = lower value 1.13 | S. cerevisiae deletion strains, locus YNL067W, strain RPL9B, stronger effect = lower value 0.981 | S. cerevisiae deletion strains, locus YNL128W, strain TEP1, stronger effect = lower value 0.98 | S. cerevisiae deletion strains, locus YNL153C, strain GIM3, stronger effect = lower value 0.991 | S. cerevisiae deletion strains, locus YNL233W, strain BNI4, stronger effect = lower value 0.994 | S. cerevisiae deletion strains, locus YNL250W, strain rad50, stronger effect = lower value 0.983 | S. cerevisiae deletion strains, locus YNL271C, strain bni1, stronger effect = lower value 1 | S. cerevisiae deletion strains, locus YNL298W, strain CLA4, stronger effect = lower value 1.01 | S. cerevisiae deletion strains, locus YNL307C, strain MCK1, stronger effect = lower value 0.997 | S. cerevisiae deletion strains, locus YNL322C, strain KRE1, stronger effect = lower value 0.987 | S. cerevisiae deletion strains, locus YNR052C, strain pop2, stronger effect = lower value 0.953 | S. cerevisiae deletion strains, locus YOL006C, strain TOP1, stronger effect = lower value 0.917 | S. cerevisiae deletion strains, locus YOL012C, strain htz1 0.745 | S. cerevisiae deletion strains, locus YOL147C, strain pex11, stronger effect = lower value 1.01 | [4] 0.95 | S. cerevisiae deletion strains, locus YOR069W, strain VPS5, stronger effect = lower value 0.996 | S. cerevisiae deletion strains, locus YOR136W, strain idh2, stronger effect = lower value 1 | S. cerevisiae deletion strains, locus YOR144C, strain elg1, stronger effect = lower value 1 | S. cerevisiae deletion strains, locus YOR184W, strain ser1, stronger effect = lower value 1.03 | S. cerevisiae deletion strains, locus YOR316C, strain cot1, stronger effect = lower value 0.985 | S. cerevisiae deletion strains, locus YPL055C, strain LGE1, stronger effect = lower value 0.984 | S. cerevisiae deletion strains, locus YPL241C, strain CIN2, stronger effect = lower value 0.991 | S. cerevisiae deletion strains, locus YPR119W, strain clb2, stronger effect = lower value 1 | S. cerevisiae deletion strains, locus YPR141C, strain kar3, stronger effect = lower value 0.966 | S. cerevisiae deletion strains, locus YPR163C, strain tif3, stronger effect = lower value 1.01 | S. cerevisiae deletion strains, locus YPR167C, strain met16, stronger effect = lower value 0.988 | S. cerevisiae deletion strains, strain wtn01, stronger effect = lower value 0.987 | S. cerevisiae strains, strain wild type, stronger effect = lower value 0.992
